Experimental data from the supplement of paper PMC11732987, “Enantioselective OTUD7B fragment discovery through chemoproteomics screening and high-throughput optimisation” (Communications Chemistry, 2025).

Each molecule was assayed against COPS5 (UniProt Q92905) (assay: log2 ratio of Biotin-Ahx-Ub-VS probe labelling (fragment/DMSO); higher = less target engagement (more negative = stronger competition), active = hit call of the paper (q ≤ 0.05, log2 ratio ≤ -1)). Settings: compound concentration: 200 uM; treatment time: 3 h.
COPS5, sequence (Q92905 whole entry, looked up, the tested form may be a part): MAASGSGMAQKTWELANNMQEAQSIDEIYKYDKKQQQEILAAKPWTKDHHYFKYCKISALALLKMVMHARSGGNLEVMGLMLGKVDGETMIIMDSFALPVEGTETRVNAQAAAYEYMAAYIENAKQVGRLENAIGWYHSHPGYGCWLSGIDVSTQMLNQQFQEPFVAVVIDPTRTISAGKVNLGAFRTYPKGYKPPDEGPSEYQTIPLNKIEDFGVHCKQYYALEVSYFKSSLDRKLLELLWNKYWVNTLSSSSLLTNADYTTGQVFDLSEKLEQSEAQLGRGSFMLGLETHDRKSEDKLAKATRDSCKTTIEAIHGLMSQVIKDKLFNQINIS
Method: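 Competitive ABPP in HEK293T cell lysate. Lysates were treated with each chloroacetamide fragment at 200 µM for 3 h, then with Biotin-Ahx-Ub-VS (0.5 µM, 1 h), NeutrAvidin-enriched and analysed by diaPASEF LC-MS/MS. Protein LFQ was median-normalised; average log2 ratio is fragment/DMSO from an unpaired t-test (n=3 treated, n=44 DMSO). Hits: q ≤ 0.05, log2 ratio ≤ -1, unique peptides ≥ 2.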

log2 ratio of Biotin-Ahx-Ub-VS probe labelling, inactive:
O=C(CCl)Nc1cc(Cl)ccc1C(=O)O 0.0271
NS(=O)(=O)c1ccc(Cl)c(NC(=O)CCl)c1 0.226
COc1cc(Cl)c(C)cc1NC(=O)CCl -0.0677
Cc1noc(C)c1CNC(=O)CCl 0.13
O=C(CCl)N1CC=C(c2c[nH]c3ccccc23)CC1 -0.0638
Cc1cc(Cl)ccc1NC(=O)CCl -0.176
CCN1C(=O)C2CN(C(=O)CCl)CCN2C1=O (stereo not given) -0.0909
O=C(CCl)N1CCC(=C(F)CO)C1 -0.253
Cc1noc(N2CCN(C(=O)CCl)CC2)n1.Cl -0.17
O=C(CCl)Nc1cc2c(cc1Cl)OCCCO2 -0.0643
O=C(CCl)NCc1noc(C2CC2)n1 0.133
O=C(CCl)Nc1nnc(CC(F)(F)F)o1 0.149
Cc1cc(C2CCCN2C(=O)CCl)nn1C.Cl (stereo not given) 0.0127
CCN(Cc1ccc(C#N)cc1F)C(=O)CCl -0.0333
O=C(CCl)N1CCc2ccccc2C(O)C1 (stereo not given) 0.0553
Cc1ccccc1C1(CNC(=O)CCl)CCOCC1 0.211
Cl.Cn1cnc2cc(CNC(=O)CCl)ccc21 -0.125
CN1C(=O)c2ccc(NC(=O)CCl)cc2C1=O -0.249
O=C(CCl)Nc1ccc(N2CCCC2=O)cc1 0.31
O=C(CCl)NC1CCS(=O)(=O)c2ccccc21 (stereo not given) 0.159
Cc1nc(CN2CCCN(C(=O)CCl)CC2)no1.Cl -0.0569
CS(=O)(=O)c1ccc(CNC(=O)CCl)cc1 0.0587
O=C(CCl)Nc1ccccc1C(F)(F)F 0.00522
COCC[C@@H](NC(=O)CCl)c1ccccc1 0.222
O=C(CCl)N1CCC(c2nc3ccccc3o2)CC1 -0.0083
CC(NC(=O)CCl)c1cccc2ccccc12 (stereo not given) 0.127
COc1ccc(C2CCCN2C(=O)CCl)c(OC)c1 (stereo not given) -0.524
N#Cc1cnn(-c2ccccc2)c1NC(=O)CCl -0.123
O=C(CCl)NCc1ccc(N2CCOCC2)nc1 0.0899
O=C(CCl)NC1CCC2(CC1)OCCO2 0.176
Cc1nnc(C(NC(=O)CCl)c2ccccc2)n1C (stereo not given) 0.37
O=C(CCl)N1CCOCCC1c1ccccc1 (stereo not given) -0.0175
O=C(CCl)N1CCC(C(O)c2ccc(F)cc2)CC1 (stereo not given) -0.113
CC1(NC(=O)CCl)CCS(=O)(=O)C1 (stereo not given) 0.0148
O=C(CCl)N[C@H]1CCS(=O)(=O)c2ccccc21 -0.0992
Cc1ccc(N(C(=O)CCl)C2C=CS(=O)(=O)C2)cc1 (stereo not given) -0.235
Cc1cccc(N(CCC#N)C(=O)CCl)c1C -0.0126
CC(NC(=O)CCl)c1cccc(Cl)c1 (stereo not given) -0.0887
Cc1cccc2nc(CCNC(=O)CCl)cn12.Cl -0.0623
Cc1ncsc1CCNC(=O)CCl 0.936
